# Screening data as filed in PubChem BioAssay.
# This is a sample that favours compounds with a hit; in the whole collection about 5.7% have one here.
# D3 antag: qHTS of D3 Dopamine Receptor Antagonist: qHTS; D3R cells, DiscoveRx beta-arrestin luminescence, antagonist mode; hits give low values; hit rate 2.5% among 360,000; max response, negative = inhibition, %; D(3) dopamine receptor (Homo sapiens), P35462; in the data active = max response below about -50%; inconclusive = no clear call, values can overlap the other calls; also: % is scaled to controls: 0 for no effect and ±100 for the full control effect
# Target sequence (P35462 whole entry, looked up): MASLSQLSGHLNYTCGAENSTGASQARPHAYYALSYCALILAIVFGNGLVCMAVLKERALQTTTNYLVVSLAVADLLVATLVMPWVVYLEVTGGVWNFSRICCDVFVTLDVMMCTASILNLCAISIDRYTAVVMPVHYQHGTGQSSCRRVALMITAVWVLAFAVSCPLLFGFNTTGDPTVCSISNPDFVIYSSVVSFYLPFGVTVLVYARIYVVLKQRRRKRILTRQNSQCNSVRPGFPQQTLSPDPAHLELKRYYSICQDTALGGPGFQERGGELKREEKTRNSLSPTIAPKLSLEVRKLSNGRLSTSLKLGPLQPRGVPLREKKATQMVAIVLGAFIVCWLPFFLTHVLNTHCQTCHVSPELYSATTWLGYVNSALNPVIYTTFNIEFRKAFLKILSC
#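 Cells plated overnight at 1500 cells/well, then exposed to library compounds with dopamine controls for 90 minutes at 37 degrees C. DiscoveRx reagent added for 30–60 minutes at room temperature; luminescence read, quantitative HTS format.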
# ClpP mod: qHTS Assay for Activators of ClpP; purified B. subtilis ClpP, FRET peptide cleavage, 20 min; Potency, µM (top dose mostly 57.5 µM), for inactives: top-dose activity change, negative = active; hit rate 1.9% among 340,000; AID 651965, 2013; active = well fitted falling curve with a large enough effect; inconclusive = small, poorly fitted or top-dose-only effect; inactive = no such curve, though single readings can be large or run the other way; also: potency is read from the fitted curve at half-maximal effect; the source files actives as falling curves though it sought activators and does not explain the sign; nearly all actives have a fitted effect of over 65% in size
# Target sequence (P80244 whole entry, looked up): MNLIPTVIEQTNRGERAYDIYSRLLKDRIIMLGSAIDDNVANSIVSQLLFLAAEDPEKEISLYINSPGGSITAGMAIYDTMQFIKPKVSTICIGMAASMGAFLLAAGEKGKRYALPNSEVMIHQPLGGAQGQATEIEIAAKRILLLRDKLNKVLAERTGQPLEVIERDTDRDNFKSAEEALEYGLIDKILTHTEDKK
#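 Purified B. subtilis ClpP, 10 microg/mL final in Tris/HCl pH8 with KCl, BSA, glycerol and Tween-20, cleaved an Abz/nitrotyrosine-quenched decapeptide. Fluorescence (ex 320, em 430) was read at 0 and 20 min at room temperature. Delta was normalized to 5.8 microM ADEP and DMSO/no-enzyme controls.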
# GLP-1R inv ag: qHTS of GLP-1 Receptor Inverse Agonists (Inhibition Mode); HEK293 GLP-1R CRE-luciferase, luminescence, 24 h; GLP-1R form is constitutively active; Potency, µM (highest dose often 38.3 µM), without a hit: at the top dose activity change, negative = inhibition, actives largely listed as inhibitors; hit rate 1.6% among 410,000; AID 624417, 2012; also: potency is read from the fitted curve at half-maximal effect; % is scaled to controls: 0 for no effect and ±100 for the full control effect; nearly all actives have a fitted effect of over 55% in size
#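 GLP-1R inverse agonism mode: basal reporter luminescence in engineered HEK293 cells measured after one day of compound exposure at 37 deg C, with a 12 min room-temperature detection step.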
# DRD3 agonist: qHTS of D3 Dopamine Receptor Agonist: qHTS; D(3) dopamine receptor (Homo sapiens), P35462; D3R DiscoveRx beta-arrestin cells, luminescence, 90 min; hit rate 0.58% among 410,000; max activation, %; in the data active = max activation above about 30%; also: 0% is about no effect
#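 Cells at 1500/well, incubated overnight, then treated with pinned compounds (dopamine as control) for 90 min at 37 degrees C. DiscoveRx reagent added for 30 - 60 minutes at room temperature; luminescence read.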
# GLP1R cytotox: qHTS of GLP-1 Receptor Inverse Agonists: Cytotox Screen; Potency, µM (highest dose often 38.3 µM), without a hit: at the highest dose activity change, negative = inhibition, hits mostly inhibitors; hit rate 0.13% among 410,000; HEK293 cAMP-luciferase reporter cells, luminescence, 24 h;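 also: loss of luciferase light is scored as toxicity; potency is read from the fitted curve at half-maximal effect; % is scaled to controls: 0 for no effect and ±100 for the full control effect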
#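 MLSMR compounds, 24 hr on cells at 37 deg C/5% CO2; luminescence after luciferase reagent (12 min RT). Inhibition counted as the undesired cytotoxic outcome.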
# GLP-1R agonist: qHTS of GLP-1 Receptor Agonists; Glucagon-like peptide 1 receptor (Homo sapiens), P43220; hit rate 0.007% among 380,000; Potency, µM (highest dose often 45.6 µM), for the others: at the top dose activation, usual class: activators; AID 624172, 2012; HEK293 GLP-1R CRE-luciferase, luminescence, 4-6 h; cells express a hypersensitive GLP-1R form; also: potency is read from the fitted curve at half-maximal effect; % of control where 0% means no effect
# Numbers without * were called inactive; ? = inconclusive; . = no result shown. Unless noted, calls follow the shape of the dose curve; as a rule, active = well fitted curve in the direction sought with a large enough effect; inconclusive = small, poorly fitted or top-dose-only effect, or another doubt; inactive = no such curve, though single readings can be large; an effect the other way counts as inactive or inconclusive.
SMILES,D3 antag,ClpP mod,GLP-1R inv ag,DRD3 agonist,GLP1R cytotox,GLP-1R agonist
Oc1ccc(/C=C/c2ccc3cccc(O)c3n2)cc1Br,-9,0%,10µM*,-3,202%,1%
COc1ccccc1C(=O)Nc1ccccc1SCc1cc(=O)c2ccccc2[nH]1,.,3%,16%,-3,4%,.
COc1ccc(CNS(=O)(=O)c2cnc(N)nc2)c(OC)c1,.,-3%,7%,13,-4%,.
O=C(CSc1nc2ccccc2[nH]1)N1CCCCC1,-96*,1%,1%,-16,-7%,-2%
Cc1nc(C#N)nc(Oc2ccccc2)c1Cl,.,0%,.,.,.,.
COc1ccc(-c2n[nH]c(C)c2-c2cscn2)c(O)c1,2,-3%,-12%,-1,-3%,1%
CC(C)C[C@@H]1NC(=O)[C@H](Cc2ccccc2)N(C)C(=O)[C@H](C)NC(=O)c2ccccc2NC(=O)[C@H](Cc2ccc(O)cc2)N(C)C1=O,49,-16%,10µM*,-2,?,-4%
O=C1C=CC(=O)N1c1ccc2c(c1)C(NC(=O)C(F)(F)F)c1ccccc1-2 (configuration not stated),-62*,-3%,?,-26,?,-18%
C#CCN(C[C@@H]1[C@@H](OC(=O)NCCCCCC)[C@@H](OC(=O)NCCCCCC)Cn2c(=O)ccc(=O)n21)S(=O)(=O)c1ccc(C)cc1,-23,-2%,?,2,?,-8%
O=C(O)c1ccc(-n2c(-c3cc(-c4ccco4)[nH]n3)n[nH]c2=S)cc1,-91*,-1%,3%,-11,-3%,-3%
COc1ccccc1CNC(=O)c1cc2cc3ccc(Cl)cc3nc2o1,.,-9%,11%,-2,-4%,-1%
CC1CCN(CCCNC(=O)c2ccc3c(=O)n(CCc4ccccc4)c(=O)[nH]c3c2)CC1,-28,7%,-7%,-5,-20%,-13%
Cc1ccnc(NC(=O)CCC(=O)c2cccs2)c1,-27,.,5.6µM*,-12,3%,-5%
CN(C)/C=N/c1nc2nccc(-c3cccnc3)n2n1,3,.,12%,5,4%,4%
COc1ccc(C(CNC(=O)c2ccc(S(=O)(=O)N3CC(C)CC(C)C3)cc2)N(C)C)cc1 (configuration not stated),-63*,-1%,?,-42,?,-2%
COc1ccc(NC(=O)C2CCN(S(=O)(=O)c3ccc(C)cc3)CC2)cc1OC,-3,2%,-1%,-3,11%,-8%
Cc1ccc(C)c(N2CCN(Cc3csc(C)c3)CC2)c1,.,-1%,?,-38,-3%,.
CCN1CCN(C(=S)c2ccc(Cl)c(Cl)c2)CC1,-51*,0%,0%,-5,1%,-8%
COc1ccc(C(C)=O)cc1CSC(=N)N,-54*,-3%,-1%,-5,5%,-4%
C/C(=N\NC(=S)NC(C)C)c1ccccc1OC(F)F,-4,.,?,-8,?,11%
CCN(CC)CCCNC(=S)Nc1ccc(Br)cc1,-19,0%,?,-11,-9%,-2%
Cc1ccc(OCCN2CCN(C)CC2)c([N+](=O)[O-])c1,-53*,1%,-29%,7,2%,8%
Cc1ccc(O)c(NC(=S)NC(=O)Cc2ccc(Cl)cc2)c1,?,.,-15%,-10,-8%,-1%
CCNc1c(NC(=O)c2cc(OCC)c(OCC)c(OCC)c2)c(=O)oc2ccccc12,.,5%,0%,-2,-2%,.
Clc1ccc(Cl)c(OCCN2CCCC2)c1,-75*,-1%,-1%,0,5%,2%
SMILES,D3 antag,ClpP mod,GLP-1R inv ag,DRD3 agonist,GLP1R cytotox,GLP-1R agonist
COc1ccc(N2CCN(CCNC(=O)Nc3ccc(C)c(Cl)c3)CC2)cc1,?,-16%,2.8µM*,-4,1%,0%
O=C(Cc1cccs1)NC1CC(=O)N(c2cccc(F)c2)C1 (configuration not stated),.,0%,1%,7,0%,.
COc1ccc(CN2C3CCCC2CC(NC(=O)Nc2ccccc2C)C3)cc1 (configuration not stated),-92*,-11%,0%,-9,-7%,-5%
Nc1cc(-c2ccccc2)ccc1O,-20,32µM*,28%,10,-8%,-1%
CCOc1ccc(NC(=O)CCN2CCN(c3ccccc3F)CC2)cc1,?,1%,0%,13,-19%,6%
Oc1cccc(/C=N/c2c(-c3ccco3)nc3ccccn23)c1,10,28µM*,5%,2,6%,-2%
O=C(Cc1ccc(OCc2ccccn2)cc1)NO,.,-3%,.,.,.,.
O=C(Nc1ccc(Cl)c(Cl)c1)Nc1ccon1,1,3%,7.9µM*,1,?,5%
Cc1cc(C)n(C(CC(=O)O)C(=O)O)n1 (configuration not stated),18,-2%,2%,-2,1%,0%
CNC(=O)COC(=O)CCC(=O)c1ccc(Cl)cc1,2,1%,14%,17,-4%,-2%
COc1ccc2c(c1)c(CC(=O)OCC(=O)O)c(C)n2C(=O)c1ccc(Cl)cc1,-54*,3%,-6%,-2,-2%,6%
O=C(C(=O)N1CCN(c2ccccc2F)CC1)c1ccccc1,-9,2%,1%,2,-4%,.
O=C(NCCc1ccccc1)c1ccc2c(c1)nc1n2CCOC1,.,0%,8.9µM*,6,15%,.
O=C(O)CCCCCNC(=O)CCn1nnc2ccccc2c1=O,-52*,-3%,0%,1,5%,-4%
Cc1ccc(CSc2c(C)cnc3c2c(=O)n(C)c(=O)n3C)cc1,.,2%,16%,7,4%,.
COc1ccc(CN(CCC(C)C)S(=O)(=O)c2ccccc2Br)cc1,1,-5%,11µM*,-8,19%,1%
Nc1nonc1OCCOCCOCCOc1nonc1N,-59*,0%,-26%,-13,-15%,-1%
Clc1cccc(OCCCCN2CCCCC2)c1,?,-4%,-21%,-2,6%,-4%
COc1ccc(-c2nnc(CSc3nc4ccccc4c(=O)n3CC(C)C)o2)cc1OC,-14,-5%,0%,33*,-20%,?
